Where “and” joins values, the source holds several entries; their conditions need not be identical. Equal values may be shown once. Out of some 5,500 compounds screened, about 2,000 (36%) were called active. About 18% were inconclusive and are not listed. Rule as the data show it: active = normalized growth mostly below about 0.91 (no sharp cut-off); inconclusive = no clear call, values can overlap the other calls; inactive = mostly above about 0.92. The list shows a part of the results.
Assay: chemical genetic growth profiling, strain panel (AID 1159580);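 also: tested at 20 µM; growth read once vehicle control cultures reached saturation at 30 °C; 1 = growth at the plate median or of vehicle wells; lower values mean less growth of the strain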
Conditions: S. cerevisiae deletion strains, growth OD

Measured: normalized growth

COC(=O)c1c(C)cc(OC)cc1O
inactive: locus YAL013W, strain DEP1, hits give low values 1.02 | locus YAL021C, strain ccr4, hits give low values 1.02 | locus YAL026C, strain drs2, hits give low values 0.984 | locus YAL030W, strain snc1, hits give low values 0.971 | locus YBL061C, strain skt5, hits give low values 0.988 | locus YBR009C, strain hhf1, hits give low values 0.978 | locus YBR021W, strain FUR4, hits give low values 1.02 | locus YBR023C, strain chs3, hits give low values 0.973 | locus YBR171W, strain sec66, hits give low values 0.961 | locus YBR229C, strain ROT2, hits give low values 0.996 | locus YBR231C, strain swc5, hits give low values 0.978 | locus YBR279W, strain paf1, hits give low values 0.988 | locus YCL011C, strain gbp2, hits give low values 0.969 | locus YCL016C, strain dcc1, hits give low values 0.966 | locus YCL029C, strain bik1, hits give low values 0.976 | locus YCL069W, strain vba3, hits give low values 0.989 | locus YCR088W, strain abp1, hits give low values 0.971 | locus YDL005C, strain med2, hits give low values 0.985 | locus YDL035C, strain GPR1, hits give low values 1 | locus YDL040C, strain nat1, hits give low values 0.98 | locus YDL074C, strain BRE1, hits give low values 1.02 | locus YDL101C, strain DUN1, hits give low values 1 | locus YDL134C, strain PPH21, hits give low values 1 | locus YDL185W, strain tfp1, hits give low values 0.987 | locus YDL192W, strain arf1, hits give low values 0.985 | locus YDR001C, strain nth1, hits give low values 0.983 | locus YDR069C, strain doa4, hits give low values 0.98 | locus YDR101C, strain arx1, hits give low values 0.954 | locus YDR137W, strain rgp1, hits give low values 1.01 | locus YDR150W, strain NUM1, hits give low values 0.989 | locus YDR159W, strain sac3, hits give low values 0.953 | locus YDR162C, strain NBP2, hits give low values 0.997 | locus YDR195W, strain ref2 1.03 | locus YDR297W, strain sur2, hits give low values 0.984 | locus YDR318W, strain mcm21, hits give low values 0.962 | locus YDR334W, strain swr1, hits give low values 0.984 | locus YDR335W, strain msn5, hits give low values 0.994 | locus YDR388W, hits give low values 0.986 | locus YDR392W, strain spt3, hits give low values 0.913 | locus YDR502C, strain sam2, hits give low values 0.962 | locus YEL003W, strain gim4, hits give low values 0.975 | locus YEL037C, strain rad23, hits give low values 0.991 | locus YEL061C, strain CIN8 (second series), hits give low values 0.98 | locus YEL061C, strain CIN8, hits give low values 0.989 | locus YER015W, strain faa2, hits give low values 0.98 | locus YER016W, strain bim1, hits give low values 0.984 | locus YER110C, hits give low values 0.947 | locus YER111C, strain swi4, hits give low values 0.966 | locus YER155C, strain BEM2, hits give low values 0.994 | locus YER167W, strain BCK2, hits give low values 0.993 | locus YFR010W, strain ubp6, hits give low values 0.992 | locus YGL078C, strain dbp3, hits give low values 0.993 | locus YGL086W, strain mad1, hits give low values 0.988 | locus YGL167C, strain pmr1, hits give low values 0.977 | locus YGL173C, strain kem1, hits give low values 0.971 | locus YGL227W, strain vid30, hits give low values 0.969 | locus YGL240W, strain doc1, hits give low values 0.938 | locus YGL248W, strain PDE1, hits give low values 0.997 | locus YGL253W, strain hxk2, hits give low values 0.979 | locus YGR078C, strain PAC10, hits give low values 0.984 | locus YGR135W, strain pre9, hits give low values 0.962 | locus YGR229C, strain SMI1, hits give low values 1.03 | locus YGR252W, strain gcn5, hits give low values 1.02 | locus YHR013C, strain ard1, hits give low values 1.02 | locus YHR027C, strain rpn1, hits give low values 0.997 | locus YHR030C, strain SLT2, hits give low values 0.993 and 1.04 | locus YHR079C, strain IRE1 (second series), hits give low values 0.961 | locus YHR079C, strain IRE1, hits give low values 1.02 | locus YHR094C, strain hxt1, hits give low values 0.99 | locus YHR129C, strain ARP1, hits give low values 0.999 | locus YHR142W, strain chs7, hits give low values 0.954 | locus YHR200W, strain rpn10, hits give low values 0.965 | locus YIL066C, strain RNR3, hits give low values 1 | locus YIL073C, strain SPO22, hits give low values 0.991 | locus YIL125W, strain kgd1, hits give low values 0.984 | locus YIR030C, strain dcg1, hits give low values 0.972 | locus YJL092W, strain hpr5, hits give low values 0.978 | locus YJL095W, strain BCK1 (second series), hits give low values 0.996 | locus YJL095W, strain BCK1, hits give low values 0.971 and 1.02 | locus YJL115W, strain asf1, hits give low values 0.987 | locus YJL129C, strain trk1, hits give low values 0.965 | locus YJL134W, strain LCB3, hits give low values 0.999 | locus YJL154C, strain vps35, hits give low values 0.98 | locus YJL164C, strain tpk1, hits give low values 0.969 | locus YJL166W, strain qcr8, hits give low values 0.972 | locus YJL168C, strain set2, hits give low values 0.986 | locus YJL187C, strain SWE1 (second series), hits give low values 0.998 | locus YJL187C, strain SWE1, hits give low values 0.982 | locus YJR043C, strain POL32, hits give low values 0.966 | locus YJR066W, strain TOR1, hits give low values 0.965
active: locus YER155C, strain BEM2 (second series), hits give low values 0.858

Reference: PubChem BioAssay AID1159580 (chemical genetic matrix, 2015)
